Measured values reported in PubChem BioAssay (NCATS).
Results filed as inconclusive are left out. Active and inactive are the calls of the source. The call rests on the fitted dose curve; in most records, active means well fitted inhibition curve with a large enough effect; inconclusive means small, poorly fitted or top-dose-only effect; inactive means flat fitted curve, though single readings scatter.

Assays:
Assay in all cases: qHTS profiling for inhibitors of Plasmodium falciparum proliferation (AID 504749); further: nearly all actives have a fitted effect of over 60% in size
Settings in all cases: P. falciparum in erythrocytes, SYBR Green DNA, 72 h
DIV17 = test system: DIV17
Procedure, shortened: (§1)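 Quantitative HTS: compounds pinned into medium, infected erythrocytes added (0.3% parasitemia, 2.5% hematocrit), 72 h culture at 37 C under 5% CO2. Saponin/Triton lysis with SYBR Green I, overnight RT, then fluorescence read.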

DIV30 = test system: DIV30
Procedure, shortened: as §1

Dd2 = test system: Dd2
Procedure, shortened: as §1

ECU = test system: ECU
Procedure, shortened: as §1

GB4 = test system: GB4
Procedure, shortened: as §1

HB3 = test system: HB3
Procedure, shortened: as §1

ICS = test system: ICS
Procedure, shortened: as §1

N140 = test system: N140
Procedure, shortened: as §1

P93_24 = test system: P93_24
Procedure, shortened: as §1

P94_40 = test system: P94_40
Procedure, shortened: as §1

PAD = test system: PAD
Procedure, shortened: as §1

PC15 = test system: PC15
Procedure, shortened: as §1

PC26 = test system: PC26
Procedure, shortened: as §1

SC27B = test system: SC27B
Procedure, shortened: as §1

TAB109 = test system: TAB109
Procedure, shortened: as §1

TAB113 = test system: TAB113
Procedure, shortened: as §1

TAB165 = test system: TAB165
Procedure, shortened: as §1

W2 = test system: W2
Procedure, shortened: as §1

JCK = test system: JCK
Procedure, shortened: as §1

PC49 = test system: PC49
Procedure, shortened: as §1

Measured: Potency
Potency means the concentration at half of the fitted maximal effect.

CC[C@]1(O)CC2CN(CCc3c([nH]c4ccccc34)[C@@](C(=O)OC)(c3cc4c(cc3OC)N(C)[C@H]3[C@@](O)(C(=O)OC)[C@H](OC(C)=O)[C@]5(CC)C=CCN6CC[C@]43[C@@H]65)C2)C1 (stereo partly drawn)
active: DIV17 6750 nM | DIV30 1900 nM | Dd2 178 nM | ECU 2240 nM | GB4 1900 nM | HB3 398 nM | ICS 708 nM | N140 2820 nM | P93_24 1260 nM | P94_40 1000 nM | PAD 4470 nM | PC15 5010 nM | PC26 1690 nM | SC27B 3550 nM | TAB109 1000 nM | TAB113 3980 nM | TAB165 2000 nM | W2 478 nM

CC(=O)O[C@H]1C(=O)[C@@]2(C)[C@H]([C@H](OC(=O)c3ccccc3)[C@]3(O)C[C@H](OC(=O)[C@H](O)[C@@H](NC(=O)c4ccccc4)c4ccccc4)C(C)=C1C3(C)C)[C@]1(OC(C)=O)CO[C@@H]1C[C@@H]2O
active: DIV17 953 nM | DIV30 601 nM | Dd2 126 nM | ECU 891 nM | GB4 338 nM | HB3 1000 nM | ICS 398 nM | JCK 11200 nM | N140 631 nM | P93_24 631 nM | P94_40 355 nM | PAD 708 nM | PC15 1410 nM | PC26 536 nM | PC49 2000 nM | SC27B 1260 nM | TAB109 355 nM | TAB113 1260 nM | TAB165 282 nM | W2 169 nM
